Among the data in PubChem BioAssay AID746 (The Scripps Research Institute Molecular Screening Center, 2007) are inhibition values, retold here.

The campaign covered roughly 60,000 compounds. About 370 (0.62%) were called active. The sample holds actives, similar compounds and a random draw of the others, so the mix is not that of the screen. No stated cut-off is given here; in the data, active means inhibition above about 17%; inactive means the rest.

Mitogen-activated protein kinase 10 (Homo sapiens), sequence (P53779 whole entry, looked up): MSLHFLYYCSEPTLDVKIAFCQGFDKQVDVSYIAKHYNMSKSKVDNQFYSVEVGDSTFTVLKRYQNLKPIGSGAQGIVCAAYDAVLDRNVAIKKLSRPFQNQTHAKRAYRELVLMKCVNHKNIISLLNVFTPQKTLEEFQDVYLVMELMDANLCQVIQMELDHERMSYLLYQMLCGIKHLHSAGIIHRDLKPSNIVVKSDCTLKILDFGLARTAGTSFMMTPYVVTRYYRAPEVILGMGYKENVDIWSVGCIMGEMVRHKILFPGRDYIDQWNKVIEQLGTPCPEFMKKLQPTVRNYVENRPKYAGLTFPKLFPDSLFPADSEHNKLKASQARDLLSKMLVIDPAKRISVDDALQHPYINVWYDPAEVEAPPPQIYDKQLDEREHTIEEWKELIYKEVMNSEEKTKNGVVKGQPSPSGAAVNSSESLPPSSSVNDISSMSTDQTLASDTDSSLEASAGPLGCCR

The assay has as its target Mitogen-activated protein kinase 10 (Homo sapiens) (UniProt P53779). Nature of the assay: inhibition of human JNK3 enzyme – biochemical, purified enzyme, primary screen (AID 746).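 Further: 0% = DMSO and 100% = reference inhibitor.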 To be noted: purified JNK3 kinase activity, HTS; at 8 µM; hits give high values.
The inhibition is the relative decrease from the control value, in per cent. As for `O=C1NC(c2ccncc2)Nc2sc3c(c21)CCCC3` (configuration not stated), the inhibition was 4.12% (inactive).

Take `Cc1cc(/C=N/n2cnnc2)c(C)n1-c1cccc(C(=O)O)c1`: the inhibition was 0.73% (inactive).

With `CS(=O)(=O)N1CCCC(C(=O)N2CCOCC2)C1` (configuration not stated), the inhibition is 6.57% (inactive).

Take `COc1ncnc2c1N=C1CC(C)(C)CC(N)=C1S2`: the inhibition is -12.2% (inactive).

As to `Cn1cccc1C(=O)Nc1nccs1`, the inhibition was 3.03% (inactive).

`COC(=O)C(CC(=O)Nc1cc(C)ccc1C)Nc1ccccc1OC` (configuration not stated): the inhibition is -2.33% (inactive).

For the compound `COc1ccc(C)c2sc(=NC(=O)c3ccc(C#N)cc3)n(C)c12`, the inhibition was 1.99% (inactive).

`CCN(CC)P(=O)(/C(Cl)=C\Nc1c(C)n(C)n(-c2ccccc2)c1=O)N(CC)CC`: the inhibition is 4.4% (inactive).

As to `COc1ccc(-n2nc3c(c2NC(=O)Cc2cccc(C)c2)CS(=O)C3)cc1` (configuration not stated), the inhibition is 1.83% (inactive).

Consider `COC(=O)c1cc(Cl)c(NC(=O)c2ccco2)cc1OC`, for which the inhibition was -6.35% (inactive).

`NC(=O)CSc1c[nH]c2ccccc12`: the inhibition is 6.99% (inactive).

As for `CCOc1ccc(NS(=O)(=O)c2ccc(OCC(=O)NCCCOC)cc2)cc1`, the inhibition was -5.51% (inactive).

Consider `Brc1ccc(OCCn2ccnc2)cc1`, for which the inhibition was 1.14% (inactive).

`CC(=NCc1ccco1)C1=C(O)c2ccccc2C1=O`: the inhibition is 32.9% (active).

On to `O=C(CSc1nnc(-c2ccco2)o1)NCC(=O)c1ccccc1`, for which the inhibition is -0.03% (inactive).

On to `Cc1nc2c(-c3ccc(F)cc3)c(C)nn2c(C)c1CCC(=O)N1CCN(c2ccccn2)CC1`, for which the inhibition is 1.08% (inactive).

With `COC(=O)c1c(NC(=O)CCN2CCOCC2)sc2c1CCCC2`, the inhibition was -3.4% (inactive).

For the compound `Oc1ccc2nc(Cc3ccccc3)[nH]c2c1`, the inhibition was 5.45% (inactive).

As to `Cc1ccnc(N2CCN(C(=O)CSc3nc4ccccc4nc3N3CCCCC3)CC2)c1`, the inhibition is 6.1% (inactive).

Turning to `COc1ccc(NC(=O)c2c(SC)nsc2SC)cc1`, the inhibition is -3.4% (inactive).

With `O=C(CSc1nc2c(cnn2-c2ccc(F)cc2)c(=O)[nH]1)N1CCCCCC1`, the inhibition was 1.45% (inactive).

As to `Cn1cccc1Cc1nnc(SCC(=O)NCc2ccc3c(c2)OCO3)n1CCc1ccccc1`, the inhibition was -1.11% (inactive).

With `CCOC(=O)c1ccc(Nc2cc(C)nc3nc(C)nn23)cc1`, the inhibition is -10.1% (inactive).

Consider `Cc1cccn2c(=O)c3cc(C(=O)N4COCC4(C)C)n(C)c3nc12`, for which the inhibition was 5.99% (inactive).

On to `COC(=O)c1cc(C(=O)CSc2nc(C)cc(C)n2)ccc1O`, for which the inhibition is 1.84% (inactive).

For the compound `Cc1cc(N2CCCC2)n2nc(C)c(-c3ccccc3)c2n1`, the inhibition is -0.31% (inactive).

Take `CCn1c(SCC(=O)c2ccc(Cl)s2)nnc1-c1cccs1`: the inhibition is -1.37% (inactive).

`COc1ccccc1-n1cnc2cc(NS(=O)(=O)c3ccccc3)ccc21`: the inhibition is 4.48% (inactive).

Turning to `CCOC(=O)C1CCCN(C(=O)Cn2ncc3c(=O)oc4ccc(C)cc4c32)C1` (configuration not stated), the inhibition is 0.71% (inactive).

As for `O=C(O)Cc1ccc(NC(=O)C2CCCCC2C(=O)O)cc1` (configuration not stated), the inhibition is 3.04% (inactive).

For `COCCN1Cc2cccc(C(=O)Nc3ccccc3OC)c2C1=O`, the inhibition is 2.47% (inactive).

Turning to `O=C1c2ccccc2-c2ncnc3c(N4CCOCC4)cc(N4CCOCC4)c1c23`, the inhibition was -9.75% (inactive).

As to `CCOc1ccc(CCNC(=O)C2CCN(c3ccc(N4CCOCC4)nn3)CC2)cc1OCC`, the inhibition was -3.01% (inactive).

As for `Cc1ccn2cc(-c3nonc3C)cc2c1`, the inhibition was 2.16% (inactive).

For the compound `COc1ccccc1NC(=O)CSc1nnc(Cn2nnc(-c3ccccc3)n2)n1-c1ccccc1`, the inhibition is -0.28% (inactive).

`Cc1cc(=O)n2c3c(cccc13)CCC2`: the inhibition is 6.82% (inactive).

For the compound `O=C(Nc1nsc(-c2ccccc2)n1)c1ccncc1`, the inhibition is 1.54% (inactive).

Regarding `CCOc1ccccc1C1NC(=O)NC(C)=C1C(=O)OCc1ccco1` (configuration not stated), the inhibition was 2.09% (inactive).

Take `O=C(OC(C(=O)NC1CCCC1)c1ccc(F)cc1)c1ccno1` (configuration not stated): the inhibition was -3.98% (inactive).

Take `Fc1ccc(OCc2nn3c(Cn4nnc5ccccc54)nnc3s2)cc1`: the inhibition was -2.42% (inactive).

With `O=C(NCC12CC3CC(C1)CC(CNC(=O)N1CCCC1)(C3)C2)N1CCCC1`, the inhibition was 2.23% (inactive).

Take `O=C(Cn1cnc2c(cnn2-c2ccccc2)c1=O)NCc1ccccc1`: the inhibition is 3.12% (inactive).

On to `CCCCc1nc2ccccc2c(=O)n1NC(=O)c1c(O)c2cccc3c2n(c1=O)CC3`, for which the inhibition is -6.2% (inactive).

Regarding `CC(C)Cc1cc(C(=O)Nc2cc(Br)ccc2O)no1`, the inhibition was -4.9% (inactive).

As for `CNC(=O)c1nnn(-c2ccccc2)c1C(=O)NC`, the inhibition was -3.49% (inactive).

For the compound `CCCOc1ccc(C2C(C(=O)c3ccc(C)o3)=C(O)C(=O)N2CCCn2ccnc2)cc1` (configuration not stated), the inhibition is 42.8% (active).

As to `CCOC(=O)c1ccccc1NC(=O)CC1Nc2ccccc2NC1=O` (configuration not stated), the inhibition is -0.55% (inactive).
